Experimental data reported in ChEMBL document CHEMBL2218924, “A broad activity screen in support of a chemogenomic map for kinase signalling research and drug discovery” (Biochem J, 2013).

Legend:
[1] = molecular target: T1, Ephrin type-A receptor 3 (Homo sapiens) (UniProt P29320); conditions: at 10 µM
T1 sequence (whole entry): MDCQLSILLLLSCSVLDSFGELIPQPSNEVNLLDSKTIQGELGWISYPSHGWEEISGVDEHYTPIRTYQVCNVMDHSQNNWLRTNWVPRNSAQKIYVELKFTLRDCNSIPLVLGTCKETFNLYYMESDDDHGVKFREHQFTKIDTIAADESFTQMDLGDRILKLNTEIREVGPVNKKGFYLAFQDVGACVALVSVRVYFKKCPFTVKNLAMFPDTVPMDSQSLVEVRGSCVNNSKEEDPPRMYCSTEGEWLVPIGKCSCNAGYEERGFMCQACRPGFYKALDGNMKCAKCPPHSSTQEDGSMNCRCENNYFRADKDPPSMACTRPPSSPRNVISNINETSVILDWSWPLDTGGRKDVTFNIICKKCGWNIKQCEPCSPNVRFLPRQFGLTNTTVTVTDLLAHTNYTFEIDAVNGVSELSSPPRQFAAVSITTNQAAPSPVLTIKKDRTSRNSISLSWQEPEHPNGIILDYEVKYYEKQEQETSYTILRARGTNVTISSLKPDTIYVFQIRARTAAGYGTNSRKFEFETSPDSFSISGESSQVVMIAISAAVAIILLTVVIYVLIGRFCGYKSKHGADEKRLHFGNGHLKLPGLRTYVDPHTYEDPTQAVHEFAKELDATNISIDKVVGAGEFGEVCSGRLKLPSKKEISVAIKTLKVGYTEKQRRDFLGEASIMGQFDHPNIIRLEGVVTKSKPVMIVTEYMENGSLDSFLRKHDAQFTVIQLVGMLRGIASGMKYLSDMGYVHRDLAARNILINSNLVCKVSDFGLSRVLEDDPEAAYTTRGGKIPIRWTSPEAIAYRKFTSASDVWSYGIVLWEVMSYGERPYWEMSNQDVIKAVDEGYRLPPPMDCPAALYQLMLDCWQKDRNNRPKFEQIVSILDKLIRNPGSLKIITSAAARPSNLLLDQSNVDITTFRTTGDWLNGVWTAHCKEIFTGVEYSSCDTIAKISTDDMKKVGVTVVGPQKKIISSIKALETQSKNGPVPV

[2] = molecular target: Ephrin type-A receptor 5 (Homo sapiens) (UniProt P54756); conditions: at 1 µM
Chain of Ephrin type-A receptor 5 (Homo sapiens) (P54756 whole entry): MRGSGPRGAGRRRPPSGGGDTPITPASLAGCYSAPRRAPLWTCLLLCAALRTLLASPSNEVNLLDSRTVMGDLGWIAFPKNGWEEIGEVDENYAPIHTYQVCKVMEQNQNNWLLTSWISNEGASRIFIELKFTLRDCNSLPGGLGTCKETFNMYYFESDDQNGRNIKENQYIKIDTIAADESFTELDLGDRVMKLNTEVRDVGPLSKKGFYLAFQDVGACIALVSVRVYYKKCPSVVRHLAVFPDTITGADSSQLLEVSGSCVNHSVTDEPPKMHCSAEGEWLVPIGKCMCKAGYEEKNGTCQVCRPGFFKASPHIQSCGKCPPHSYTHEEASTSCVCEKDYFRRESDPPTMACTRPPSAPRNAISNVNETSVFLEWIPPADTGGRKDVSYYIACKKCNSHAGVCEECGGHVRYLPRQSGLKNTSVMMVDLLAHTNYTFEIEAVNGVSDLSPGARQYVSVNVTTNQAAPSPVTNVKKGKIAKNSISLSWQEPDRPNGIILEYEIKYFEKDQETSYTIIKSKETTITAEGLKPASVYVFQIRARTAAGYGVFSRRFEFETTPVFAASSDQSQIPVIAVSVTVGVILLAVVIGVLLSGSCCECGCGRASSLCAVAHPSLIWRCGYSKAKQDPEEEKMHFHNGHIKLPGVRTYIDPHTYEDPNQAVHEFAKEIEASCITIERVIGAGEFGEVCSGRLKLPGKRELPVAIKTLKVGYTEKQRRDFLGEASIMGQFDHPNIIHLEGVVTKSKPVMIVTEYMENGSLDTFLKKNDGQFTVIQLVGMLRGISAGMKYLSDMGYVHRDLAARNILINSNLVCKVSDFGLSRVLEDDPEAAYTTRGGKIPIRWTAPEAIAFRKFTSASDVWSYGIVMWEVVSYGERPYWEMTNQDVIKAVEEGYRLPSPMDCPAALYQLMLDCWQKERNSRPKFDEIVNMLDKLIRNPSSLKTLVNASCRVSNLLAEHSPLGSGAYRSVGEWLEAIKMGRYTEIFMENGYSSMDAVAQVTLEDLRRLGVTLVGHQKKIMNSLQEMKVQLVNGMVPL

[3] = molecular target: Ephrin type-A receptor 5 (Homo sapiens) (UniProt P54756); conditions: at 10 µM
[4] = molecular target: Ephrin type-A receptor 7 (Homo sapiens) (UniProt Q15375); conditions: at 1 µM
Chain of Ephrin type-A receptor 7 (Homo sapiens) (Q15375 28-998 limits assumed): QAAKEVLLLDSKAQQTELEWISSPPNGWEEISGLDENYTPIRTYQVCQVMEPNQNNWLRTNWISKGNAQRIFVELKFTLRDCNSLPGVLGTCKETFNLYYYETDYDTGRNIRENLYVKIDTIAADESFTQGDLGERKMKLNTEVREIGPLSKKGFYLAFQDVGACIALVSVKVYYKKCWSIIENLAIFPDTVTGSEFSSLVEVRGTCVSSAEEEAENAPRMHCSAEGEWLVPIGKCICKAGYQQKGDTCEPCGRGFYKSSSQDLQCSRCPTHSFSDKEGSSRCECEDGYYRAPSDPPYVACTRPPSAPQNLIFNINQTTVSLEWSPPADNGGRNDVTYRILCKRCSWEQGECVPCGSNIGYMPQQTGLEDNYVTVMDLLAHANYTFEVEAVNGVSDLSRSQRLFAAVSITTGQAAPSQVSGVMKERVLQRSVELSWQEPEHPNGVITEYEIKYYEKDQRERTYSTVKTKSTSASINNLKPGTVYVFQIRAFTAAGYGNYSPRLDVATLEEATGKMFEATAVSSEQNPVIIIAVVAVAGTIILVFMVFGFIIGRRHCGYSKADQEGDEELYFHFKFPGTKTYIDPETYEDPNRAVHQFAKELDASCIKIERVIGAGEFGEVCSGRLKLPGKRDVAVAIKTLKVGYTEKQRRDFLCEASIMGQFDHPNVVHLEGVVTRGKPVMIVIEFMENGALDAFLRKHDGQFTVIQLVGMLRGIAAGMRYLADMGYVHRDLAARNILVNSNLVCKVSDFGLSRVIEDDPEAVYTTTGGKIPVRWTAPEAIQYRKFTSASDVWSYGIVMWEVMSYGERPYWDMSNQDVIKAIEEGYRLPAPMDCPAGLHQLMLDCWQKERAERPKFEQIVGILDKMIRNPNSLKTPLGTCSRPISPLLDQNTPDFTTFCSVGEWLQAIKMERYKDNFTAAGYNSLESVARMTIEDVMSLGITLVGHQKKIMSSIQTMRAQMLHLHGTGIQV

[5] = molecular target: Ephrin type-A receptor 7 (Homo sapiens) (UniProt Q15375); conditions: at 10 µM
[6] = molecular target: T2, Ephrin type-A receptor 8 (Homo sapiens) (UniProt P29322); conditions: at 1 µM
T2 sequence (whole entry): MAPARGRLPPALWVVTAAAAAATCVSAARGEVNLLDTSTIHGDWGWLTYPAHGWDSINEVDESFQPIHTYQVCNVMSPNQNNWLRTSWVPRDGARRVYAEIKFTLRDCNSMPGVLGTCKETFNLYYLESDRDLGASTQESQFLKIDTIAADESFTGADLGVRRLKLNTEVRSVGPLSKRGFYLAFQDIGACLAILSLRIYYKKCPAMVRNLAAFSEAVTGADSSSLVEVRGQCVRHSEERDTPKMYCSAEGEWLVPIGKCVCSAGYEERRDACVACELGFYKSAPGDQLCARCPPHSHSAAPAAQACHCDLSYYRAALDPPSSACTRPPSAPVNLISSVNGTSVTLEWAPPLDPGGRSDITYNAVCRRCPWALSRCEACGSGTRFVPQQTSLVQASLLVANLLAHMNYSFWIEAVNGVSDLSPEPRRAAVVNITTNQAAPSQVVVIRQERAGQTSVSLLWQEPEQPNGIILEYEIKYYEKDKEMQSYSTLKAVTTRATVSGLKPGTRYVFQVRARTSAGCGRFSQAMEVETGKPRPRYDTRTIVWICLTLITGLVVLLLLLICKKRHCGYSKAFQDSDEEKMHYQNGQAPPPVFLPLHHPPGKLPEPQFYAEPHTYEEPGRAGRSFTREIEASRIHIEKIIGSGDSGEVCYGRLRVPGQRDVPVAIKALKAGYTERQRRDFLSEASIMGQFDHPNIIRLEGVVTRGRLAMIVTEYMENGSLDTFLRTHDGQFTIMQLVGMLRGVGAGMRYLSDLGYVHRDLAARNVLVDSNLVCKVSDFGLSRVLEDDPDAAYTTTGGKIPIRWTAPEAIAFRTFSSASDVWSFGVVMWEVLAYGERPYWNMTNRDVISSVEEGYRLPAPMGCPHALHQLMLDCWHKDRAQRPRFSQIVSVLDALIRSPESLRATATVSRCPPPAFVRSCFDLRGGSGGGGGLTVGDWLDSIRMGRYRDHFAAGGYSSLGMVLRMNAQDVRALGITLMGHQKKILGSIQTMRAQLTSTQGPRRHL

[7] = molecular target: T2, Ephrin type-A receptor 8 (Homo sapiens); conditions: at 10 µM
[8] = molecular target: T3, Ephrin type-B receptor 1 (Homo sapiens) (UniProt P54762); conditions: at 10 µM
T3 sequence (whole entry): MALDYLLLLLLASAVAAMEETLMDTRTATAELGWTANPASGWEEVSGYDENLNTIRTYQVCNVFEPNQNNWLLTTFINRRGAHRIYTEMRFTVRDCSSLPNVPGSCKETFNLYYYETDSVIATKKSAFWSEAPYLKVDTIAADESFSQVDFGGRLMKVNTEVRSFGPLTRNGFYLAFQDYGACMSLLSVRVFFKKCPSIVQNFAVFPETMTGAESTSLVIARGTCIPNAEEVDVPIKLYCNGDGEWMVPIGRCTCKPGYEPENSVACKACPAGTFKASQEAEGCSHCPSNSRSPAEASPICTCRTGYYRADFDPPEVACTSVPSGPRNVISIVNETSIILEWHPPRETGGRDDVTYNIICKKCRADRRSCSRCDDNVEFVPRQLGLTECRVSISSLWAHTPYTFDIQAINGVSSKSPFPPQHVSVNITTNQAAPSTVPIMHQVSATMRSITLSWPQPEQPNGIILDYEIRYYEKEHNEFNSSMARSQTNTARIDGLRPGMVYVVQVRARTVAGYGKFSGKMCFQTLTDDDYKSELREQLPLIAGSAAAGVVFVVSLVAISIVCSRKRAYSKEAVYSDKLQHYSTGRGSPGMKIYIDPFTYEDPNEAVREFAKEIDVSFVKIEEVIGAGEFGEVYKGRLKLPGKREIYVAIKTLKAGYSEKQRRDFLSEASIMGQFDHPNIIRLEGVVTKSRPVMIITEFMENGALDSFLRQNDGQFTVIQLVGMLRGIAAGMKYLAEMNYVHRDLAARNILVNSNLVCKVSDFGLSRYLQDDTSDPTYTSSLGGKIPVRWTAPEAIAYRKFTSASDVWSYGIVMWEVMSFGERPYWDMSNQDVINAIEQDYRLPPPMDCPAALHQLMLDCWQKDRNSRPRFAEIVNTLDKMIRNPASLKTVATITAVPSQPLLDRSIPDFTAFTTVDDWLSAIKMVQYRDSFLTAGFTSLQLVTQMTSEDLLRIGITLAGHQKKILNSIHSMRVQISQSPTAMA

[9] = molecular target: T4, Ephrin type-B receptor 4 (Homo sapiens) (UniProt P54760); conditions: at 1 µM
T4 sequence (whole entry): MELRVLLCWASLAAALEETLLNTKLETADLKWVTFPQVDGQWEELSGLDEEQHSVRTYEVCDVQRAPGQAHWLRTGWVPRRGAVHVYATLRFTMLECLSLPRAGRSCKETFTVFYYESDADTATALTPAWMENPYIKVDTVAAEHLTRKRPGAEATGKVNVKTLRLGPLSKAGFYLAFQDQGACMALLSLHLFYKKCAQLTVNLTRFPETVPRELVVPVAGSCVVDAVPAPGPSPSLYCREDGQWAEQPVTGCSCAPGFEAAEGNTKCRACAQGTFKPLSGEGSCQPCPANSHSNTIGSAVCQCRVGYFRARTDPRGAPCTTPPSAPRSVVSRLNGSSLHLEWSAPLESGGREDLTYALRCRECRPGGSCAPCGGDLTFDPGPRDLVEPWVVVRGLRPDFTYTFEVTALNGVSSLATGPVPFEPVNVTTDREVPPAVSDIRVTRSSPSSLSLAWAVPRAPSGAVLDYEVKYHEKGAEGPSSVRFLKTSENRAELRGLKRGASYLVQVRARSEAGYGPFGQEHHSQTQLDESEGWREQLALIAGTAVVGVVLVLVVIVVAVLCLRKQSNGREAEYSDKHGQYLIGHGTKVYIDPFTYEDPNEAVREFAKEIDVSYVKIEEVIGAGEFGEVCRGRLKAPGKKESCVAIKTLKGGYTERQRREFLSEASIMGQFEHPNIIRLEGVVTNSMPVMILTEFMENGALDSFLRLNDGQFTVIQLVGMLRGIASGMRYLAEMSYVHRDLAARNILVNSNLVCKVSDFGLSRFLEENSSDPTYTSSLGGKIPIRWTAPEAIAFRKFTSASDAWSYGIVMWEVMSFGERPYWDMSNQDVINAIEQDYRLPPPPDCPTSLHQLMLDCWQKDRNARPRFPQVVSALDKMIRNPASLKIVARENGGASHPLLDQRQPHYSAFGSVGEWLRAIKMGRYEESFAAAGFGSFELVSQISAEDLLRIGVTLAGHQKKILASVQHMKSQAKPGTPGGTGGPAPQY

[10] = molecular target: T4, Ephrin type-B receptor 4 (Homo sapiens); conditions: at 10 µM
[11] = molecular target: Focal adhesion kinase 1 (Homo sapiens) (UniProt Q05397); conditions: at 1 µM
Chain of Focal adhesion kinase 1 (Homo sapiens) (Q05397 2-1052 limits assumed): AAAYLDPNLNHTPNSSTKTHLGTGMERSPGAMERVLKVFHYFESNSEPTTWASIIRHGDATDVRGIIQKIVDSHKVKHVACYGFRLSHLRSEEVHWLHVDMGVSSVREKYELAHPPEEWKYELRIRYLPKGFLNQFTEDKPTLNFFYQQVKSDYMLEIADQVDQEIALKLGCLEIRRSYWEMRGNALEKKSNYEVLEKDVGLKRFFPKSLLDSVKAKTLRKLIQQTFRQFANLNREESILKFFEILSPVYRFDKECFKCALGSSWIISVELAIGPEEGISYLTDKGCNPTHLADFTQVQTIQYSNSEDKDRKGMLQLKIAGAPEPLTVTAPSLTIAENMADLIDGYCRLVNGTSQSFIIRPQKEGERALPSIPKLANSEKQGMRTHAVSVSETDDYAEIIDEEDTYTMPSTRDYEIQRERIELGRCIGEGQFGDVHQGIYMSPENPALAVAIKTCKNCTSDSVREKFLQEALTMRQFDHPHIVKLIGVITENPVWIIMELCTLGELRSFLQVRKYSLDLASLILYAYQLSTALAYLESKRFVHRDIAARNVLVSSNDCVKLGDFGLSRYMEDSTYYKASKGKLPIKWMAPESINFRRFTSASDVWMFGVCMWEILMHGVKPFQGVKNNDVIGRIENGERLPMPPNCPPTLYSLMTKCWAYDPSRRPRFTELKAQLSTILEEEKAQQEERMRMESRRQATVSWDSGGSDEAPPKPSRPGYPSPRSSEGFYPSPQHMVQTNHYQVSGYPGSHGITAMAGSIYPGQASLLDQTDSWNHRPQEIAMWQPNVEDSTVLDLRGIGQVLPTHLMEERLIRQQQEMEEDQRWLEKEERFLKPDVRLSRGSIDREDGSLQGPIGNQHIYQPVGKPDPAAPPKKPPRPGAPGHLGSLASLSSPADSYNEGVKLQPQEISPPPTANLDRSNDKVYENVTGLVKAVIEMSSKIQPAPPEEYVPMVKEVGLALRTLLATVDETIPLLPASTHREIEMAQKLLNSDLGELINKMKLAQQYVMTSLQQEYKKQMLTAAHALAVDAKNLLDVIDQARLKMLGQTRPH

[12] = molecular target: T5, Ephrin type-B receptor 2 (Homo sapiens) (UniProt P29323); conditions: at 1 µM
T5 sequence (whole entry): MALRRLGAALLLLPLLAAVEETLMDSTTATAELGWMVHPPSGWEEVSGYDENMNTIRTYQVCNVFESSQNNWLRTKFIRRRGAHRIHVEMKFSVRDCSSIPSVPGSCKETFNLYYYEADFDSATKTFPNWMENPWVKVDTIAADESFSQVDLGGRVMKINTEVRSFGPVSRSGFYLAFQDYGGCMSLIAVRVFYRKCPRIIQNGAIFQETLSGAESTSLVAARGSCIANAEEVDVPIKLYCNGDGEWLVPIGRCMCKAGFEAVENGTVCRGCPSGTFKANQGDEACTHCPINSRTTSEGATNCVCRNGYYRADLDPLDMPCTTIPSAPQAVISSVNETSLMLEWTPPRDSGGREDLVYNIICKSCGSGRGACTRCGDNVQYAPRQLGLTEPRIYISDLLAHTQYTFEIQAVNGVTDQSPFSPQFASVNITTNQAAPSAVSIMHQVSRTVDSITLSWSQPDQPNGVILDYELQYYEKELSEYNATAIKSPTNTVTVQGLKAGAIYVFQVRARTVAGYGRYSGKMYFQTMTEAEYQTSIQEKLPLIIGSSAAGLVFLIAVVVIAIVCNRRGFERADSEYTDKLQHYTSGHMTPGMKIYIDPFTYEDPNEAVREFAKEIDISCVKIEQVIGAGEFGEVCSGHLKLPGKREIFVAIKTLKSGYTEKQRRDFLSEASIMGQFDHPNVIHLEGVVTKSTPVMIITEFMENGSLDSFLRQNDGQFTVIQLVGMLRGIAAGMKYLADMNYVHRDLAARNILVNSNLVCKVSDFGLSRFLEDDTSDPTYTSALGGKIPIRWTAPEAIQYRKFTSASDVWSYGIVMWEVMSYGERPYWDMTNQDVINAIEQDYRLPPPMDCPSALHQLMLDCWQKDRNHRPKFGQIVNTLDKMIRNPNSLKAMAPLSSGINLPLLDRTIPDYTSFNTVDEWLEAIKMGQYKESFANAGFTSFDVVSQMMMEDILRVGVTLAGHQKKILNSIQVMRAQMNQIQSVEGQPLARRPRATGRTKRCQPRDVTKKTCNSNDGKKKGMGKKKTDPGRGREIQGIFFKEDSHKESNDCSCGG

[13] = molecular target: T5, Ephrin type-B receptor 2 (Homo sapiens); conditions: at 10 µM
[14] = molecular target: T6, Ephrin type-B receptor 3 (Homo sapiens) (UniProt P54753); conditions: at 1 µM
T6 sequence (whole entry): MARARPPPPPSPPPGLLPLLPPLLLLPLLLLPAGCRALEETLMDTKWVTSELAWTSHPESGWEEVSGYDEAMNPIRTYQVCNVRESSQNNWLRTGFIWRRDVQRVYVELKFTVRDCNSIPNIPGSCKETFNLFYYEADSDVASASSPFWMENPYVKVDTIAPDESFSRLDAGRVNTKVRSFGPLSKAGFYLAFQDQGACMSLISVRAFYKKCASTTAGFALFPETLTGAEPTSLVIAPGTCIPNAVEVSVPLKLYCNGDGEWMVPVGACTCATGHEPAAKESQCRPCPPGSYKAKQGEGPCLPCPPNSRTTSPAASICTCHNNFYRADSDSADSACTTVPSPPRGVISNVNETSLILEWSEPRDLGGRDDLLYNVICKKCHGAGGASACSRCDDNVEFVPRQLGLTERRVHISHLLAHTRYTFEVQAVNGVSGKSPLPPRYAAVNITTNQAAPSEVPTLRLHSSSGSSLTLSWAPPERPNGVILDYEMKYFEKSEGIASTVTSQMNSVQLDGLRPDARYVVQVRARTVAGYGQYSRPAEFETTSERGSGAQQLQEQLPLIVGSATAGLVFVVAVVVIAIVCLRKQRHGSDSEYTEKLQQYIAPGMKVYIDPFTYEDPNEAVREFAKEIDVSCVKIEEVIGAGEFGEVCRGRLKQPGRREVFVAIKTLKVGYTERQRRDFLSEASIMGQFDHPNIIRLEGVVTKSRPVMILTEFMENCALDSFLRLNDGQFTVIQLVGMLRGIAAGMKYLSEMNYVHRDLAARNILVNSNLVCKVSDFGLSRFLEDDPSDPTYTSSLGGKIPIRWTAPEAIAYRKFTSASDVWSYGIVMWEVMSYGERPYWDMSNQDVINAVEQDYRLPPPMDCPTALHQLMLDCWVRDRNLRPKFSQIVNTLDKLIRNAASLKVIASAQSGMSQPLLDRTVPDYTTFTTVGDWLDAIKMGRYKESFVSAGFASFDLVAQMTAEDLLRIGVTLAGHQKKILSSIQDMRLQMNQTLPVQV

[15] = molecular target: T6, Ephrin type-B receptor 3 (Homo sapiens); conditions: at 10 µM
[16] = molecular target: Receptor tyrosine-protein kinase erbB-4 (Homo sapiens) (UniProt Q15303); conditions: at 1 µM
Chain of Receptor tyrosine-protein kinase erbB-4 (Homo sapiens) (Q15303 whole entry): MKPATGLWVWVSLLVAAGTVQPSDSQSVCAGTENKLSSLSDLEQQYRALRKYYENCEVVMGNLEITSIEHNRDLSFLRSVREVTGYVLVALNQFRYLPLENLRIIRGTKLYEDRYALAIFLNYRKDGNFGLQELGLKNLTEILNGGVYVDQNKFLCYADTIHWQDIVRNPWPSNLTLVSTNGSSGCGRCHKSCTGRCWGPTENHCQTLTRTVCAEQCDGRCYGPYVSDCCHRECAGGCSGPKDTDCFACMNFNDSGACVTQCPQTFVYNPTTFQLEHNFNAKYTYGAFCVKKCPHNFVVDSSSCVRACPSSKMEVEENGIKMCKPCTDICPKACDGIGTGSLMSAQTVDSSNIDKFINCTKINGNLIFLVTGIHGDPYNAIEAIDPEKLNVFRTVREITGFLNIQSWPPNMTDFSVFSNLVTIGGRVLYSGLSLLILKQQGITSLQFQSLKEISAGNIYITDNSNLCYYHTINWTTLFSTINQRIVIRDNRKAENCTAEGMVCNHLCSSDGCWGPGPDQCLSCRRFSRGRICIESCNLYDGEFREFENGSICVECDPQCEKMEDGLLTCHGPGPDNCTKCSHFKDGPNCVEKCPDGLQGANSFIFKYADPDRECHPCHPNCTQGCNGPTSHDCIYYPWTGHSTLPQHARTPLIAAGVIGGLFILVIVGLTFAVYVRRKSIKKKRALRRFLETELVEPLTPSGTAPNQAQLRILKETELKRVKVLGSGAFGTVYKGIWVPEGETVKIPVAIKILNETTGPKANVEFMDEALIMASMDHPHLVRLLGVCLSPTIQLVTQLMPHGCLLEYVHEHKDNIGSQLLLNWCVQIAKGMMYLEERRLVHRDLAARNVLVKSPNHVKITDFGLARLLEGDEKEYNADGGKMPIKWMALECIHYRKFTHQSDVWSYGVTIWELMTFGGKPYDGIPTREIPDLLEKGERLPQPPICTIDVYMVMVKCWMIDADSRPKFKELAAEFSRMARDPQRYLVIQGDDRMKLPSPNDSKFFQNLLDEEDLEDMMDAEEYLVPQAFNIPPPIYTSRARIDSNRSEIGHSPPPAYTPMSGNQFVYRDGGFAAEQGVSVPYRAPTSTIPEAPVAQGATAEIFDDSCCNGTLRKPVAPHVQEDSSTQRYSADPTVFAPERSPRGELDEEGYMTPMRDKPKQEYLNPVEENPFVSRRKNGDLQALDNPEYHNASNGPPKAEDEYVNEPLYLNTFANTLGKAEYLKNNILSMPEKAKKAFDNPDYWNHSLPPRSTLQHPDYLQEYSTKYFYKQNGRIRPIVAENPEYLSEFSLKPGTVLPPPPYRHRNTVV

[17] = molecular target: Receptor tyrosine-protein kinase erbB-4 (Homo sapiens) (UniProt Q15303); conditions: at 10 µM

Compound	residual activity [1] [%]	residual activity [2] [%]	residual activity [3] [%]	residual activity [4] [%]	residual activity [5] [%]	residual activity [6] [%]	residual activity [7] [%]	residual activity [8] [%]	residual activity [9] [%]	residual activity [10] [%]	residual activity [11] [%]	residual activity [12] [%]	residual activity [13] [%]	residual activity [14]	residual activity [15] [%]	residual activity [16] [%]	residual activity [17] [%]
O=C1C(Cl)=C(N2C(=O)CCC2=O)C(=O)c2ccccc21	89	119	96	99	92	96	92	93	93	81	93						
O=C1NC(=O)C(c2cn(CCCn3ccnc3)c3ccccc23)=C1Nc1ccccc1		125	109						109	119	119	115	122	114% (inactive)	148	70	13
